Test results as given in PubChem BioAssay.
Calls of active or inactive are those of the source.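 The calls were made as follows, unless noted: active = inhibition at or above 50% at 10 µM; inactive = inhibition below 50%.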

Key:
[1] = inhibitors of TNFa-induced NFkB p65 translocation, primary screen, imaging, HUVEC, MLSMR starter and 10KST1 sets (AID 438;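 active = inhibition above 20% together with a positive visual image hit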;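 also: compound added about 3h40 before a 20 min TNFalpha stimulation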;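 as to inhibition: signal is the nuclear over cytoplasmic p65 intensity ratio per well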); settings: HUVEC TNFa-induced p65 nuclear translocation; cell count: measured here: nuclei count (cytotoxicity indicator), at 2.08 µM; inhibition: at 2 µM, stronger effect = higher value, 0% TNFa-plus-vehicle, 100% no-TNFa wells
[2] = reduction of polyQ htt aggregates in cells – imaging, exon1htt(103Q)mCFP cells, high-content imaging, primary screen (AID 483;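 active = visual image review flags a hit and inhibition of aggregation exceeds 20%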;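 also: compound exposure lasted 3 days before fixation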;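 as to nuclei count: percent of the per-plate median nuclei count of sample wells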); settings: exon1htt(103Q)mCFP cell line, aggregate imaging, at 2 µM; inhibition of aggregation: stronger effect = higher value; nuclei count: measured here: cell count, toxicity
[3] = endothelial E-selectin expression blockers – imaging, HUVEC, immunofluorescence, MLSMR starter and 10KST1 sets, primary screen (AID 487;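 active = visually confirmed hit in the image check and inhibition above 20%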;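 as to inhibition: signal is fraction of cell area covered by stained E-selectin grains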;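 as to nuclei count: 100% = median nuclei count of all wells on the same plate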); settings: HUVEC TNFalpha-induced E-selectin immunofluorescence imaging, at 2 µM; inhibition: stronger effect = higher value; nuclei count: measured here: cell number, toxicity
[4] = biological target: Voltage-gated potassium channel subunit beta-2 (Rattus norvegicus) (UniProt P62483); test: inhibitors of rat Kvbeta2 reductase activity – biochemical, NADPH fluorescence, primary screen (AID 622;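 active = fluorescence slope higher than the sample average by over 3 SD, cut at about -0.22 in these data, passing the limit was not always enough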;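 also: slope of raw intensity against log time taken from 70 to 1610 s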); settings: recombinant KvBeta, 4-cyanobenzaldehyde reduction, at 10 µM, stronger effect = higher value
Voltage-gated potassium channel subunit beta-2 (Rattus norvegicus), sequence (P62483 whole entry, looked up): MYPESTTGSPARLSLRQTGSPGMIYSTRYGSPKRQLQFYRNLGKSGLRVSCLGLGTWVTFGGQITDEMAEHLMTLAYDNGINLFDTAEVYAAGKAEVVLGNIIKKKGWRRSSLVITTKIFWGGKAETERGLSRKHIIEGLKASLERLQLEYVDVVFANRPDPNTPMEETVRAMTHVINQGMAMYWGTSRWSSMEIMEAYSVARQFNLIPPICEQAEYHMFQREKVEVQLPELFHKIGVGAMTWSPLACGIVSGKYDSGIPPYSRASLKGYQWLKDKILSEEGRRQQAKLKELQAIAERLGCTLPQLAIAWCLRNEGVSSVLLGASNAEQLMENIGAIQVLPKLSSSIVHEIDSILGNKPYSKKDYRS

[5] = biological target: Voltage-gated potassium channel subunit beta-2 (Rattus norvegicus) (UniProt P62483); test: enhancers of rat Kvbeta2 NADPH turnover – biochemical, NADPH fluorescence, primary screen (AID 623;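 active = NADPH fluorescence slope more negative than the mean of all samples by about 3 SD, 99.7% confidence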;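 also: fluorescence intensity change per second fitted from 20 to 320 s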); settings: Recombinant KvBeta, NADPH fluorescence decrease slope, 10 min; at 10 µM; stronger effect = lower value
[6] = biological target: Alpha-2C adrenergic receptor (Homo sapiens) (UniProt P18825); test: compounds altering alpha2C-coupled GIRK flux – cell-based, HEK293 alpha2C/GIRK1/2, thallium flux, primary screen (AID 624;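 active = fluorescence slope after compound addition differing from the mean of all screened samples at 99.7% confidence, in either direction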;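 also: slope of fluorescence ratio to pre-addition baseline per second over 15 to 24 s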); settings: thallium flux BTC fluorescence, at 10 µM, actives lie on both sides
Alpha-2C adrenergic receptor (Homo sapiens), sequence (P18825 whole entry, looked up): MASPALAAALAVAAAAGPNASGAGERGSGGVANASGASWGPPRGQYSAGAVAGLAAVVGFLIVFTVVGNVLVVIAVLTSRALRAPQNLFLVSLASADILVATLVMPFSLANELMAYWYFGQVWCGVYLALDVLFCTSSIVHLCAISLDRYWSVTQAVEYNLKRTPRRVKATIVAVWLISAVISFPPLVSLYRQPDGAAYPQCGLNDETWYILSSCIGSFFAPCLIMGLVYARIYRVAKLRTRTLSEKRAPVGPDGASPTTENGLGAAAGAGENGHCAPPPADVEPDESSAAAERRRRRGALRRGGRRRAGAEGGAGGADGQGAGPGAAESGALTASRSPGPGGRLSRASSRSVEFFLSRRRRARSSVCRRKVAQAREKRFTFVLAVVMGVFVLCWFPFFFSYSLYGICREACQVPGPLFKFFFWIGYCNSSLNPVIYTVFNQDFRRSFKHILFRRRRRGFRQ

[7] = blockers of RIG-like receptor reporter activation – cell-based, Sendai virus stimulus, luciferase, 10K MLSCN set, TLR/RLR signaling modifier project, primary screen (AID 602276); settings: HEK293 RL24 IRF3 luciferase reporter, at 10 µM, stronger effect = higher value;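 also: firefly luciferase from ISG56 promoter only with Renilla not read in this screen; 0% = Sendai virus plus DMSO and 100% = medium plus DMSO without virus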
[8] = TLR3 IRF3 reporter activation blockers – cell-based, poly I:C stimulus, luciferase, 10K MLSCN set, primary screen (AID 602277;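 active = inhibition of the reporter signal at or above 50%; inactive = inhibition below 50%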); settings: HEK293-TLR3 RL24 IRF3 luciferase reporter, at 10 µM, stronger effect = higher value

SMILES	cell count [1]	inhibition [1]	inhibition of aggregation [2]	nuclei count [2]	inhibition [3]	nuclei count [3]	fluorescence slope [4]	NADPH fluorescence slope [5]	slope [6]	inhibition [7]	inhibition [8]
Cn1c(=O)cc(OCCCC(=O)N2CCCCC2)c2ccccc21	372	8.3% (inactive)	-21.8% (inactive)	96.2%	-22.3% (inactive)	112%	-0.578 (inactive)	1.8e-05 (inactive)	0.00683 (inactive)	-4.34% (inactive)	36.6% (inactive)
CC1Cc2ccccc2N1C(=O)COC(=O)Cn1nnc(-c2ccccc2)n1 (centres undefined)	543	-9% (inactive)	-4.6% (inactive)	96.1%	-39.7% (inactive)	123%	-0.583 (inactive)	-4e-05 (inactive)	0.00555 (inactive)	11% (inactive)	34.2% (inactive)
CN1CCN(C(=O)C2(NC(=O)Nc3cccc(F)c3)CCCCC2)CC1	586	-33.7% (inactive)	-14.5% (inactive)	105%	-39.7% (inactive)	109%	-0.596 (inactive)	-4.2e-05 (inactive)	0.00664 (inactive)	3.99% (inactive)	3.07% (inactive)
CC(=O)N1CCN(c2ccc(NC(=O)c3ccc(C(C)(C)C)cc3)cc2)CC1	816	7.3% (inactive)	-7.5% (inactive)	97.8%	-186% (inactive)	135%	-0.494 (inactive)	-4e-05 (inactive)	0.00554 (inactive)	-19.2% (inactive)	-42.5% (inactive)
CCCN(CCC)CCNS(=O)(=O)c1ccc2c(c1)oc(=O)n2C	346	-13.8% (inactive)	-2.5% (inactive)	77.3%	-106% (inactive)	119%	-0.427 (inactive)	-3.3e-05 (inactive)	0.00461 (inactive)	9.38% (inactive)	10.9% (inactive)
CCC(=O)N1CCN(c2nc(-c3ccccc3)c3c(c2C#N)CCCC3)CC1	501	6.3% (inactive)	0.7% (inactive)	98.3%	-27.6% (inactive)	108%	-0.317 (inactive)	-8.2e-07 (inactive)	0.00519 (inactive)	13.4% (inactive)	44.4% (inactive)
CC(=O)Nc1cccc(NC(=O)C2CCCN2C(=O)Nc2ccc(C)cc2)c1 (centres undefined)	789	-3.2% (inactive)	0.5% (inactive)	89.4%	-3.5% (inactive)	111%	-0.507 (inactive)	-4.3e-06 (inactive)	0.0061 (inactive)	-9.54% (inactive)	20.3% (inactive)
O=C1C/C(=C/NCc2ccccc2)C(=O)N1	464	-7.4% (inactive)	22.7% (inactive)	67.6%	-106% (inactive)	95.9%	-0.423 (inactive)	-2.2e-05 (inactive)	0.0024 (inactive)	4.55% (inactive)	30.7% (inactive)
CCn1cc(C2=NOC(C(=O)Nc3c(C)nn(Cc4ccc(F)cc4)c3C)C2)c(C)n1 (centres undefined)	766	-12.2% (inactive)	-18.1% (inactive)	105%	-34.2% (inactive)	94.7%	-0.581 (inactive)	-2.9e-05 (inactive)	0.00617 (inactive)	12.3% (inactive)	11.4% (inactive)
